# Experimental data: PubChem BioAssay (NCATS)
# A number with no mark means an inactive call. Inconclusive results are not listed. Where a call stands in place of a potency, no number is given. Calls of active or inactive are those of the source. Unless noted, calls follow the shape of the dose curve; as a rule, active = well fitted curve in the direction sought with a large enough effect; inconclusive = small, poorly fitted or top-dose-only effect, or another doubt; inactive = no such curve, though single readings can be large; an effect the other way counts as inactive or inconclusive.
# Columns and labels:
# [1] = biological target: Arylsulfatase A (Homo sapiens) (UniProt P15289); test: qHTS screen for enhancers of Arylsulfatase A (ASA1): LOPAC Validation Assay (AID 720538)
# Arylsulfatase A (Homo sapiens), sequence (P15289 whole entry, looked up): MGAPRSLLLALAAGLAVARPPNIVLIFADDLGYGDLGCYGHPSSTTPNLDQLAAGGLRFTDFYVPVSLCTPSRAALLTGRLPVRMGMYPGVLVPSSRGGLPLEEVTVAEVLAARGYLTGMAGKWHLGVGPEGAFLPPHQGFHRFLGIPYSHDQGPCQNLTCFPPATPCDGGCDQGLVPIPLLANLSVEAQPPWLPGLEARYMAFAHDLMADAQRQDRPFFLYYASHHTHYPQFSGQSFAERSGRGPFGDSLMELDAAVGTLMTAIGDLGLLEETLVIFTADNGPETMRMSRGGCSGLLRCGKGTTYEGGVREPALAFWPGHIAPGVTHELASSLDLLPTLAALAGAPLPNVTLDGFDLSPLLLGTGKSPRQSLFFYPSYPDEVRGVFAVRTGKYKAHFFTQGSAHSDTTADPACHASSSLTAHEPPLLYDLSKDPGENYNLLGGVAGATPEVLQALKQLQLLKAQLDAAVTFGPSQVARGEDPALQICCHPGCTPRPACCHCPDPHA
# Method in brief: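 SV40-transformed fibroblasts from an MLD patient (ASA-I179S) were treated with compound for 48 h at 37 C. They were then lysed with 0.5 mM pNCS substrate (final) for 14 h at room temperature and stopped with NaOH; signal read by fluorescence (Ex 525/Em 598 nm), with increase denoting enhanced activity.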
# [2] = qHTS for compounds that reverse cellular toxicity of Amyloid beta (A-beta) peptide in yeast: LOPAC Validation Assay (AID 720559)
# Method in brief: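 Yeast expressing toxic A-beta grown with pinned compounds at 30 C for 48 hr. Growth measured as absorbance at 600 nm; data normalized to DMSO and to an equimolar FeCl3/clioquinol mixture as positive control.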
# [3] = qHTS for Activators of Parkin Expression: LOPAC Validation Assay (NLuc Reporter) (AID 720572; also: potency is read from the fitted curve at half-maximal effect)
# Method in brief: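 NLuc signal, read 10 min after reagent and following a prior FLuc read, is normalized to DMSO (0) and positive controls (100%). Cells: neuronal Parkin-promoter coincidence reporter line; compounds tested 7-point, 24 h, 37 C, 5% CO2.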
# [4] = qHTS for Activators of Parkin Expression: LOPAC Validation Assay (FLuc Reporter) (AID 720573; also: potency is read from the fitted curve at half-maximal effect)
# Method in brief: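 Neuronal cell line stably expressing FLuc/NLuc coincidence reporter under the Parkin promoter, 1,500 cells/well, dosed 24 h after seeding in 7-point series for 24 h at 37 C. FLuc luminescence read; normalized to DMSO and positive control (100%).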
# [5] = qHTS assay for small molecule agonists of the antioxidant response element (ARE) signaling pathway measured by Nrf2-dependant transcriptional activity - cell viability counter screen (AID 720653; active = well fitted curve in the direction sought with a large enough effect in the repeat runs; an effect the other way counts as inactive or inconclusive); details: ARE-bla HepG2 viability, CellTiter-Glo ATP luminescence, 16 h; stronger effect = lower value
# Method in brief: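 ARE-bla HepG2 cells treated with compounds for 16 h at 37C; this counter screen measures viability as intracellular ATP by CellTiter-Glo luminescence after 30 min at room temperature.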
# [6] = qHTS assay for small molecule agonists of the antioxidant response element (ARE) signaling pathway measured by Nrf2-dependant transcriptional activity (AID 720636; active = well fitted curve in the direction sought with a large enough effect in the repeat runs; an effect the other way counts as inactive or inconclusive;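 also: HepG2 cells with an ARE-driven luciferase reporter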)
# Method in brief: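 Reporter gene assay, HepG2 ARE-luc: 16 hr compound, 37 C, 5% CO2; read-out luciferase luminescence.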
Compound,Potency [1],outcome [2],Potency [3],Potency [4],max response [5],outcome [6]
NCCCCN,inactive,inactive,inactive,inactive,,
C=CCN1CCc2cc(O)c(O)cc2C(c2ccccc2)C1 (stereo not given),inactive,inactive,inactive,inactive,,
C=C1C[C@@]23CC[C@H]4[C@@](C)(CCC[C@@]4(C)C(=O)O)[C@@H]2CC[C@]1(O)C3,inactive,inactive,inactive,inactive,,
Cc1cc(Cn2cnc3c2C[C@@H](C(=O)O)N(C(=O)C(c2ccccc2)c2ccccc2)C3)ccc1N,inactive,inactive,inactive,inactive,,
CCCCCCCCCCCCCCC[C@H](O)[C@H](N)CO,inactive,inactive,inactive,inactive,,
CC1C(=O)N(C)C(=O)c2nc[nH]c21 (stereo not given),inactive,inactive,inactive,inactive,,
CC(C)NCC(O)COc1ccc(CC(N)=O)cc1 (stereo not given),inactive,inactive,inactive,inactive,,
COCc1nc2c([nH]1)c(=O)n(C)c(=O)n2CC(C)C,inactive,inactive,inactive,inactive,,
COC(=O)C(N)Cc1ccc(Cl)cc1 (stereo not given),inactive,inactive,inactive,inactive,,
Cc1cc2c(cc1Cl)N(C(=O)Nc1ccnc3ccccc13)CC2,inactive,inactive,inactive,inactive,,
CCn1c(=O)[nH]c2cc(Cl)c(Cl)cc21,inactive,inactive,inactive,inactive,,
O=c1[nH]c2ccccc2c2ccccc12,inactive,inactive,inactive,inactive,,
COc1ccc(NC(=O)c2ccc(-c3ccc(-c4noc(C)n4)cc3C)cc2)cc1N1CCN(C)CC1,inactive,inactive,20.6 µM (active),inactive,,
COc1ccc(CCN(C)CCc2ccc(OC)c(OC)c2)cc1OC,inactive,inactive,inactive,inactive,,
N[C@@H](CCCC(=O)O)C(=O)O,inactive,inactive,inactive,inactive,,
CC(=O)O[C@H]1Cc2ccccc2N(C(N)=O)c2ccccc21,inactive,inactive,inactive,inactive,,
N[C@H](C(=O)O)[C@H](Cc1ccccc1)C(=O)O,inactive,inactive,inactive,inactive,,
NCCNS(=O)(=O)c1cccc2c(Cl)cccc12,inactive,inactive,inactive,inactive,,
CC(N)=NCCCC[C@@H](N)C(=O)O,inactive,inactive,inactive,inactive,,
COc1ccc2c(c1)c(CC(=O)O)c(C)n2Cc1ccc(Cl)cc1,,inactive,,,,
O=c1oc(Cl)c(Cl)c2ccccc12,inactive,,inactive,,,

Compound,Potency [1],outcome [2],Potency [3],Potency [4],max response [5],outcome [6]
CN1C2CCC1CC(OC(c1ccccc1)c1ccccc1)C2 (stereo not given),inactive,inactive,inactive,inactive,,
c1ccc(C(NCc2cccnc2)(c2ccccc2)c2ccccc2)cc1,inactive,,inactive,inactive,,
O=c1onc2cnc3ccccc3n12,inactive,inactive,inactive,inactive,,
CCCCCC[C@@H]([C@@H](C)O)n1cnc2c(N)ncnc21,inactive,inactive,inactive,inactive,,
CC1=C(/C=C/C(C)=C/C=C/C(C)=C\C(=O)O)C(C)(C)CCC1,inactive,inactive,inactive,,3.98%,
CC(=O)/C(C)=N/O,inactive,inactive,inactive,inactive,,
Nc1ccc(CCNc2ncnc3c2ncn3C2OC(CO)C(O)C2O)cc1 (stereo not given),inactive,inactive,inactive,inactive,,
CCSC(=N)N,inactive,inactive,inactive,inactive,,
COc1ccccc1N1CCN(CCCNc2c(C)c(=O)n(C)c(=O)n2C)CC1,inactive,inactive,inactive,inactive,,
C/C(=C\c1ccc(C(=O)O)cc1)c1ccc2c(c1)C(C)(C)CCC2(C)C,inactive,inactive,inactive,inactive,-1.94%,inactive
Cc1ccc2c(c1)C(N1CCN(C)CC1)=Nc1cccnc1N2,inactive,inactive,inactive,inactive,,
N=C(N)c1ccc(OCCCCCOc2ccc(C(=N)N)cc2)cc1 (tested in a mixture with another compound),inactive,inactive,inactive,inactive,,
NC(=Nc1ccccc1)NC(=O)c1nc(Cl)c(N)nc1N,inactive,inactive,,8.2 µM (active),,
C=CC1(C)CC(=O)C2(O)C(C)(O1)C(OC(C)=O)C(O)C1C(C)(C)CCC(O)C12C (stereo not given),inactive,inactive,,inactive,,
CCCC[C@@]1(C2CCCC2)Cc2cc(OCC(=O)O)c(Cl)c(Cl)c2C1=O,inactive,inactive,,inactive,,
Brc1c(Br)c(Br)c2[nH]cnc2c1Br,inactive,inactive,,inactive,,
COC(=O)[C@H](NC(=O)c1cc(-c2ccccc2)nc2ccccc12)c1ccccc1,inactive,inactive,,inactive,,
COc1cc(/C=C(\C#N)C(=O)Nc2nnc(C(F)(F)F)s2)ccc1OCc1ccc(C(F)(F)F)cc1C(F)(F)F,inactive,inactive,,inactive,,
CCCCCCCCCCC/C=C\C(C)(C)/C=C\CCCC(=O)O,inactive,inactive,inactive,inactive,,
CCCc1c(OCCCOc2ccc(OCC(=O)O)cc2)ccc(C(C)=O)c1O,inactive,inactive,inactive,inactive,7.96%,inactive
N#CC(=C(\N)Sc1ccccc1N)/C(C#N)=C(/N)Sc1ccccc1N,inactive,inactive,,inactive,,

Compound,Potency [1],outcome [2],Potency [3],Potency [4],max response [5],outcome [6]
CC[C@@H]1Cc2cc(O)ccc2C2=C1c1ccc(O)cc1C[C@H]2CC,inactive,inactive,inactive,inactive,-25.6%,inactive
O=c1[nH]c(=S)[nH]c(-c2ccccc2)c1Cc1c(O)ccc2ccccc12,inactive,inactive,,inactive,,
CC(=O)SC1CC2=CC(=O)CC[C@]2(C)C2CC[C@@]3(C)C(CC[C@@]34CCC(=O)O4)C12 (stereo not given in full),,inactive,,,,
CCCCCCN(CCCCCC)C(=O)Cc1c(-c2ccc(F)cc2)[nH]c2ccccc12,inactive,inactive,inactive,inactive,,
CC(=O)O[C@H]1CC2(C)[C@@H](C[C@@H](O)[C@H]3[C@@]4(C)CC[C@@H](O)[C@@H](C)[C@@H]4CC[C@@]32C)C1=C(CCC=C(C)C)C(=O)O (stereo not given in full),inactive,inactive,inactive,inactive,,
O=c1cc(O)cc(/C=C/c2ccc(O)c(O)c2)o1,inactive,inactive,,inactive,,
Oc1cc2c(cc1O)C(c1ccccc1)CNCC2 (stereo not given),inactive,inactive,inactive,inactive,,
C[C@H](NC(=O)/C(C#N)=C/c1ccc(O)c(O)c1)c1ccccc1,inactive,inactive,,inactive,,
Cn1c(=O)[nH]c2ncn(C)c2c1=O,inactive,inactive,inactive,inactive,,
O=C(O)/C=C/c1ccc(O)c(O)c1,inactive,inactive,inactive,inactive,,
O=C(O)Cc1ccc(O)c(O)c1,inactive,inactive,inactive,inactive,,
CCC1(O)CC2CN(CCc3c([nH]c4ccccc34)[C@@](C(=O)OC)(c3cc4c(cc3OC)N(C=O)C3[C@]45CCN4CC=C[C@@](CC)([C@@H](OC(C)=O)[C@]3(O)C(=O)OC)[C@H]45)C2)C1 (stereo not given in full),inactive,inactive,inactive,inactive,,
S=C(S)N1CCCC1,inactive,,inactive,inactive,,
CCCc1c(-c2ccc(O)cc2)nn(-c2ccc(O)cc2)c1-c1ccc(O)cc1,inactive,inactive,2.06 µM (active),,-5.61%,inactive
OC[C@H]1NC[C@@H](O)[C@@H]1O,inactive,inactive,inactive,inactive,,
O=C(O)c1cccnc1C(=O)O,,inactive,inactive,,,
N=C(N)c1ccccc1,,inactive,inactive,inactive,,
CCN(c1nc(N)c(C(=O)N=C(N)N)nc1Cl)C(C)C,,inactive,inactive,inactive,,
O=c1onc2n1-c1cc(Br)ccc1OC2,,inactive,inactive,,,
NC(Cc1cccc(-c2ccccc2CP(=O)(O)O)c1)C(=O)O (stereo not given),,inactive,inactive,,,
Nc1nc2ccc(Cl)cc2c2nc(-c3ccco3)nn12,,inactive,inactive,inactive,,

Compound,Potency [1],outcome [2],Potency [3],Potency [4],max response [5],outcome [6]
C#CC(N)CCC(=O)O (stereo not given),,inactive,inactive,inactive,,
O=c1[nH]c2cc(Cl)ccc2c(O)c1-c1ccc(Oc2ccccc2)cc1,,inactive,inactive,inactive,,
CCCN(CCc1ccccc1)C1CCc2c(O)cccc2C1 (stereo not given),,inactive,inactive,inactive,,
N[C@@H](Cc1c[nH]c2ccccc12)C(=O)O,,inactive,inactive,inactive,,
O=C(O)C1CCCNC1 (stereo not given),,inactive,inactive,inactive,,
O=[N+]([O-])c1cccc2cn[nH]c12,,inactive,inactive,,,
Nc1ncnc2c1nc(Sc1ccc(Cl)cc1)n2[C@H]1OC2COP(=O)(O)O[C@@H]2C1O (stereo not given in full),,inactive,inactive,inactive,,
COC(=O)C(C)(N)Cc1ccc(O)cc1 (stereo not given),,inactive,inactive,,,
CC[N+](CC)(CC)CC(=O)Nc1c(C)cccc1C,,inactive,inactive,inactive,,
NC(N)=NC(N)=Nc1ccccc1,,inactive,inactive,inactive,,
NC(N)=[N+]1CCc2ccccc2C1,,inactive,inactive,,,
CC(C)NC[C@H](O)COc1cccc2ccccc12,,inactive,inactive,inactive,,
O=S(=O)(c1cccc2c(Cl)cccc12)N1CCCNCC1,,inactive,inactive,inactive,,
N#Cc1cc([N+](=O)[O-])c2sc(C(N)=O)[n+]([O-])c2c1,,inactive,inactive,inactive,,
Nn1nnc2ccccc21,,inactive,inactive,,,
NC(N)=NC(N)=Nc1cccc(Cl)c1,,inactive,inactive,inactive,,
CC(C)[C@@H]1CC[C@@H](C)C[C@@H]1P(=O)(c1ccccc1)c1ccccc1,,inactive,inactive,inactive,,
C=CCN1CCc2c(cc(O)c(O)c2Cl)C(c2ccccc2)C1 (stereo not given),,inactive,inactive,inactive,,
CCCCS(=N)(=O)CC[C@H](N)C(=O)O (stereo not given in full),,inactive,inactive,,,
COc1ccc(-c2ccc(N)[n+](CCCC(=O)O)n2)cc1,,inactive,inactive,inactive,,
